FMDV antiviral = antivirals against foot and mouth disease virus; FMDV antiviral cell-based qHTS; Potency, µM (titrated, usually from 57.9 µM), for inactives: top-dose activity change, negative = inhibition, hits mostly inhibitors; 1.2% of 410,000 active; AID 1159524; calls by dose curve; tested in HEK293T cells; further: read-out not given here; potency means the concentration at half of the fitted maximal effect; nearly all actives have a fitted effect of over 45% in size
HCMV antiviral = human cytomegalovirus inhibition; HFF cells, HCMV-luciferase reporter, 72 h; active compounds read low; 4.5% of 410,000 active; activity change, negative = inhibition, % at 57.5 µM; in the data active means activity change below about -60%; inconclusive means no clear call, values can overlap the other calls; inactive means above about -39%
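Human foreskin fibroblasts infected with luciferase-reporter HCMV at MOI 1 PFU/cell, compounds at two doses. Luciferase measured 72 h post infection; normalized to buffer-only basal and Salinomycin (10uM) controls.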
Lassa entry inh = Lassa virus entry inhibition; Lassa virus pseudotype entry inhibition, cell reporter; 1.2% of 300,000 active; Potency, µM (titrated, usually from 37.9 µM), inactives show top-dose activity change, negative = inhibition, actives largely listed as inhibitors; calls by dose curve; tested in HEK293 cells; further: potency means the concentration at half of the fitted maximal effect; nearly all actives have a fitted effect of over 50% in size
HCV inhibitor = HCV inhibition; Huh7.5.1 HCVcc-Cre infection, luciferase reporter, 44 h; 3.4% of 340,000 active; Potency, µM (titrated, usually from 41.8 µM), for inactives: at the top dose activity change, negative = inhibition, most hits filed as inhibitors; active means well fitted inhibition curve with a large enough effect; inconclusive means small, poorly fitted or top-dose-only effect, or another doubt; inactive means no such curve, though single readings can be large or run the other way; further: potency means the concentration at half of the fitted maximal effect
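After 44 h co-culture of compound, cells and HCVcc-Cre (~0.5 moi), substrate is added for 15 min at room temperature and luciferase measured over 15 sec. Cells were seeded at 1,000/well and pre-cultured 4 h.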
Marburg entry inh = inhibitors of Marburg virus binding or cell entry | AID 540276 | Marburg virus pseudotyped entry inhibition, cell reporter | 1.8% of 300,000 active | Potency, µM (series often up to 37.8 µM), without a hit: at the highest dose activity change, negative = inhibition, actives largely listed as inhibitors; calls by dose curve; tested in HEK293 cells; further: potency means the concentration at half of the fitted maximal effect
* marks the source's active call; other numbers are inactive results; ? = inconclusive; nt = no result shown; ! = a repeat was not active; [ ] = dose if it differs, or a comment. Most compounds without a hit are left out; they make up all but 7.9% or so of the library. On the % scale 0 is the no-effect control and ±100 the full control effect.

SMILES | FMDV antiviral | HCMV antiviral | Lassa entry inh | HCV inhibitor | Marburg entry inh
O=C(C1CCCCC1)N1C[C@H](O)[C@H](n2cc(-c3ccc(F)cc3)nn2)C[C@@H]1c1ccc(Cl)cc1 | nt | nt | nt | nt | 7.9µM*
CC(=O)N1Cc2ccccc2C(C)CC12CCCC2 (stereo not drawn) | 25µM* | 26 | -11% | ? | -7%
c1cncc(CN2CCN(c3cc(-c4cnc5ccccc5c4)nc4ccnn34)CC2)c1 | 2% | -19 | nt | nt | nt
CC(=O)c1c(C)[nH]c(C(=O)CN2CCN(S(=O)(=O)c3ccc(C(C)C)cc3)CC2)c1C | ? | -27 | nt | ? | nt
CCN1CCN(C(=O)c2ccc(CNS(=O)(=O)c3cccc(OC)c3)cc2)CC1 | -6% | 4 | 0% | 17% | -1%
COc1ccc([C@H]2C[C@@H](O)[C@H](n3cc(-c4ccc(F)cc4)nn3)CN2Cc2cccs2)cc1 | nt | nt | nt | nt | 8.9µM*
CCOC(=O)c1c(C(=O)OCC)c2c3ccccc3cc(C)n2c1C(=O)OC | nt | nt | nt | nt | 1%[14.2 µM]
COc1ccc(CN2CCC3(CC2)c2ccccc2[C@@H](NC(=O)c2ccccc2OC)[C@@H]3O)cc1O | -9% | nt | nt | nt | nt
COc1ccc(CNC(=O)O[C@H]2Cn3c(=O)ccc(=O)n3[C@@H]3CN(S(=O)(=O)c4ccc(C)cc4)C[C@]23O)cc1OC | ? | -33 | nt | nt | nt
COc1cccc(C2c3c(-c4ccccc4O)n[nH]c3C(=O)N2Cc2cccnc2)c1 (stereo not drawn) | -19% | 12 | ? | nt | -8%[46.1 µM]
COCCNc1nnnc2c1sc1nc(N3CCOCC3)c3c(c12)CC(C)(C)OC3 | -24% | -20 | -7% | ? | 9%
COc1ccc(/C(C)=N/Nc2nncc3ccccc23)cc1 | -3% | 20 | ? | ? | ?
COc1ccc2ccccc2c1CN1CCCC(n2cc(C(=O)N3CCCC3)nn2)C1 (stereo not drawn) | 12% | nt | nt | nt | nt
Cc1ccc(NC(=O)c2ccc(CSc3nnnn3C)cc2)cc1 | -3% | 41 | ? | ? | -24%
CCCCN(CCCC)S(=O)(=O)c1ccc(C(=O)Nc2nnc(COC)o2)cc1 | -22% | nt | ? | ? | ?
COc1ccc(C(CNc2ccc(S(C)(=O)=O)cc2[N+](=O)[O-])N(C)C)cc1OC (stereo not drawn) | -6% | -29 | 6%[46.1 µM] | 4µM* | -3%[46.1 µM]
COc1cc2c(cc1OC)C1(O)C(=O)c3ccc(O)c(C(=O)O)c3OC1CO2 (stereo not drawn) | 15% | nt | nt | nt | nt
COc1cc(CN(C(C)=O)c2ccccc2C(=O)O)ccc1[N+](=O)[O-] | -6% | -63* | 4% | 28% | 6%
COc1ccc2c3c([nH]c2c1)[C@H](CO)N(C(=O)c1cccnc1)CC31CN(C(=O)c2cccnc2)C1 | nt | -2 | nt | nt | nt
O=C(NNc1nc2ccccc2s1)c1ccccc1F | 38% | -67* | 9% | 10% | ?
COC(=O)C1=C(c2ccc(OCc3ccccc3)cc2)C[C@@H]2CC[C@H]1N2C(=O)NCc1cccc(OC)c1 | -6% | -67* | nt | 6.3µM* | nt
COCCN(C(=O)C1CCCC1)c1c(N)n(Cc2ccccc2)c(=O)[nH]c1=O | 7% | -14 | 11%[46.1 µM] | 5% | ?
COC(=O)C1=C(C)NC2=C(C1c1ccc(O)cc1)S(=O)(=O)c1ccccc12 (stereo not drawn) | -4% | 55 | 11% | 19% | 3%[46.1 µM]
Cc1cccc(C)c1OC(=O)Cc1ccccc1[N+](=O)[O-] | -18% | -64* | -3%[46.1 µM] | -14% | -1%[46.1 µM]
Cn1c(SCC(=O)N2CCOCC2)nc2c(c1=O)SCC2 | -19% | -3 | -8% | 21% | 13%
SMILES | FMDV antiviral | HCMV antiviral | Lassa entry inh | HCV inhibitor | Marburg entry inh
COc1ccc(C(=O)CN2C(=O)c3ccccc3S2(=O)=O)cc1 | 5.6µM* | -92* | ? | 2% | ?
Clc1ccc(Nc2nccc3[nH]c(-c4ccccc4)nc23)cc1 | nt | -6 | nt | nt | nt
CC1(C)Cc2nc3sc4c(SCC(=O)NCc5ccco5)ncnc4c3cc2CO1 | -27% | 9 | ? | 14µM* | ?
COc1cccc(-c2cc3c(Nc4cc(OC)c(OC)c(OC)c4)nccc3[nH]2)c1 | nt | -34 | nt | nt | nt
NS(=O)(=O)c1ccc2c(c1)C1C=CCC1C(C1CC=CCC1)N2 (stereo not drawn) | -21% | -13 | -1% | ? | ?
CC1Cc2ccccc2N1S(=O)(=O)c1cccc(C(=O)NCc2ccco2)c1 (stereo not drawn) | 0% | ? | 10µM* | ? | ?
COc1ccc(NCc2nnc(SCC(=O)Nc3nc(-c4ccccc4)cs3)n2-c2ccccc2)cc1 | -12% | -82* | 4% | ? | ?
COC(=O)C(C(C)=O)C(NC(=O)NCc1ccccc1)c1ccccc1 (stereo not drawn) | nt | nt | nt | nt | 25%[14.2 µM]
CNc1nc(NCCOc2ccccc2Cl)c2sccc2n1 | ? | -8 | nt | nt | nt
C=Cc1ncc(OC)c2c1[nH]c1ccccc12 | 16µM* | nt | nt | ? | nt
O=C(Nc1ccc(Br)cc1F)c1ccc2c(c1)OCCO2 | -48% | -18 | ? | -25% | 6.3µM*
O=[N+]([O-])c1ccc(/C=N/Nc2ccnc3cc(Cl)ccc23)o1 | 22% | -66* | -16%[46.1 µM] | ? | ?
Cc1ccc(S(=O)(=O)N2C[C@H]3n4c(=O)ccc(=O)n4C[C@H](OC(=O)NCC4CCCCC4)[C@@]3(O)C2)cc1 | 32µM* | -102* | nt | nt | nt
COc1ccc(Cl)cc1C(=O)NCCS(=O)(=O)N1CCN(c2ccccc2OC)CC1 | 8.9µM* | -20 | -13%[46.1 µM] | nt | nt
CCCCN(C(=O)CSc1nncn1-c1ccccc1)c1c(N)n(Cc2ccccc2)c(=O)[nH]c1=O | 1% | -62* | 1% | 0% | 0%
C/C(=N\Nc1nc2ccccc2[nH]1)c1ccc2c(c1)OCCO2 | -24% | -3 | ? | ? | ?
CCN(CC(=O)Nc1ccc2c(c1)OCCO2)S(=O)(=O)c1ccc(F)cc1 | 6% | 19 | 15%[46.1 µM] | -11% | 1%[46.1 µM]
Cc1cc2oc(=O)cc(CN3CCN(S(=O)(=O)c4ccc5c(c4)OCCO5)CC3)c2cc1C | 11% | ? | -23% | 7.1µM* | -14%
COc1cccc(-c2nccc(NCc3ccccc3)n2)c1 | -19% | nt | nt | nt | nt
COc1cccc(Cn2cnc(-c3ccccc3OC)c2-c2cccnc2)c1 | -5% | -24 | nt | nt | nt
Nc1ccc(C(=O)Nc2ccc(OC(F)(F)C(F)F)c(NC(=O)c3ccc(N)cc3)c2)cc1 | 57% | -68* | -14% | 6.3µM* | -1%
COc1cccc(CC(=O)OCC(=O)NC(Cc2ccccc2)C(C)=O)c1 (stereo not drawn) | -12% | -9 | 5% | 13% | -8%
CC(C)OP(=O)(OC(C)C)C(Nc1cccc(C(=O)O)c1)c1ccccc1 (stereo not drawn) | 8.9µM* | -28 | 8% | 0% | -5%[46.1 µM]
Cc1ccc(O)c(-c2n[nH]c3c2C(c2ccc(F)cc2)N(Cc2ccco2)C3=O)c1 (stereo not drawn) | -21% | -11 | ? | nt | ?
Cc1ccc(S(=O)(=O)N(Cc2ccccc2)c2ccccc2C(=O)N2CCCCC2)cc1 | 13% | -28 | ? | ? | 10µM*
COc1ccccc1NC(=O)c1ccc(NC(=O)c2ccco2)cc1 | 2% | ? | ? | -11% | ?
O=C(CN1Cc2ccccc2OC(c2ccsc2)C1)NCC1OCCc2ccccc21 (stereo not drawn) | 0% | nt | nt | nt | nt
COc1ccc(CNC(=O)CSc2nnc(C)c3c(C)n(-c4ccccc4)nc23)c(OC)c1 | ? | -65* | ? | nt | nt
CCN1CCN(c2cc(C)c3cc(NC(=S)N4CCN(c5ccccc5)CC4)ccc3n2)CC1 | 9% | -61* | -12% | ? | ?
